The text below walks through data of PubChem BioAssay (NCI).

Molecules are shown by their SMILES. Compounds without any hit were thinned out: in the full panel of roughly 83,000, 20% have a hit.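 Interpretation: 100, growth as untreated; towards 0, rising growth inhibition; 0, no net growth; 0 to -100, cell death. Compounds scoring below 10 were considered active.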 Unmarked numbers belong to inactive results. Calls of active or inactive are those of the source.

What all share (assay): NCI-60 one-dose screen, 48 h (100 = growth as untreated, 0 = no growth, -100 = all killed)
What all share (details): 10 µM

For experiment [1], the system named is DU-145 prostate.
Experiment [2] concerns K-562 leukemia.
Experiment [3] relates to MALME-3M melanoma.
In experiment [4] the test system is MDA-MB-231 breast.
Experiment [5] concerns RXF 393 renal.
Experiment [6] has as its system SF-268 CNS.
For experiment [7], the system named is SF-295 CNS.
Experiment [8] relates to SF-539 CNS.
The subject of experiment [9] is UACC-257 melanoma.
The subject of experiment [10] is M14 melanoma.

For the molecule `COc1ccc(-c2ccc(/C=N/NC(=O)c3[nH]c4ccc(Br)cc4c3-c3ccccc3)o2)cc1`, the growth in experiment [1] is 75.5%; in experiment [2], 10.5%; in experiment [3] it was 47%; in [4] it was 52.6%; in experiment [5], 16.8%; in experiment [6] it was 37.9%. The growth in [7] is 4.48% (active); in experiment [8], -14.1% (active); in experiment [9], 63.2%; in experiment [10], 17%.
On to `COc1cccc(/C=C2\N=C(C)N(CCc3ccc(S(N)(=O)=O)cc3)C2=O)c1`, for which the growth in experiment [1] is 112%; in [2] it was 99.9%; in experiment [3], 98.2%; in experiment [4], 104%; in [5] it was 121%; in experiment [6] it was 101%. The growth is 105% in [7], 99.8% in [8], 101% in [9] and 100% in experiment [10].
As for `N#Cc1c(Cl)nc(SCc2ccc(F)cc2)nc1-c1ccc(F)cc1`, the growth in experiment [1] was 92.5%; in experiment [2] it was 69.8%; in experiment [3], 112%; in [4] it was 94.6%; in [5], 89.7%; in experiment [6], 96.2%. The growth in experiment [7] was 90%; in experiment [8], 91.9%; in [9], 100%; in experiment [10] it was 103%.
With `Nc1nc2c(F)c(F)c(F)c(F)c2s1`, the growth was 114% in experiment [1]; 93.1% in experiment [2]; 103% in experiment [3]; 116% in [4]; 109% in experiment [5]; 97.8% in experiment [6]. Moreover, the growth in experiment [7] is 96%; in experiment [8], 99%; in [9], 104%; in experiment [10] it was 113%.
Turning to `CC(=O)Nc1ccc(-n2cnc3cc(-c4ccc(NS(C)(=O)=O)cc4)ccc32)cc1`, the growth in experiment [1] was 58.2%; in experiment [2], 24%; in [3] it was 75.6%; in [4] it was 49.4%; in experiment [5], 92.5%; in experiment [6], 47.3%. The growth in [7] was 51%; in [8], 65.3%; in experiment [9] it was 64.4%; in experiment [10], 61.9%.
With `COc1cc(OC(F)(F)F)ccc1C(=O)Nc1sc2c(c1C#N)CCC(=O)C2`, the growth is 103% in [1]; 11% in [2]; 85% in experiment [3]; 66.7% in experiment [4]; 22.8% in experiment [5]; 96.6% in experiment [6]. The growth is 60.7% in [7], 8.76% (active) in [8], 98% in [9] and 64.4% in experiment [10].
Take `COc1cc(/C=C/C(=O)c2cc(OC)c(OC)c(OC)c2)ccc1Oc1nc(Nc2ccc(F)cc2)nc(N(C)C)n1`: the growth was -35.8% (active) in experiment [1]; 2.36% (active) in [2]; -40.3% (active) in experiment [3]; -60% (active) in experiment [4]; -74.9% (active) in [5]; 27.7% in experiment [6]. Further, the growth in experiment [7] is -55.2% (active); in [8], -80.6% (active); in experiment [9], -30.5% (active); in experiment [10], -27.5% (active).
Consider `COc1cc2oc(-c3cccc(C(=O)Nc4ccc(Cl)cc4)c3)cc(=O)c2c(OCCNC(=O)CNC(=O)OC(C)(C)C)c1OC`, for which the growth was 77.5% in experiment [1]; 46% in [2]; 65% in experiment [3]; 30.1% in [4]; -17.7% (active) in experiment [5]; 81.8% in experiment [6]. In addition, the growth in [7] was 50.6%; in experiment [8], 67.3%; in [9], 80.8%; in experiment [10], 60.2%.
In the case of `CCCCCCCCCCCCCCCCCCCC(=O)NCCc1c[nH]c2ccc(O)cc12`, the growth was 105% in [1]; 74.5% in experiment [2]; 120% in [3]; 78% in experiment [4]; 115% in [5]; 91.6% in experiment [6]. Also, the growth in experiment [7] was 96.3%; in [8], 60.8%; in [9], 107%; in experiment [10], 101%.
With `CC(C)CCSc1nc(NC2CC2)c(C#N)c(-c2ccc(C(C)C)cc2)n1`, the growth in [1] was 120%; in experiment [2], 100%; in [3] it was 108%; in [4], 105%; in experiment [5], 113%; in experiment [6] it was 121%. Further, the growth is 100% in experiment [7], 101% in [8], 103% in [9] and 109% in [10].
Consider `COC(=O)CC1CC1C1Cc2c(nc(N(C)S(C)(=O)=O)nc2C(C)C)-c2ccc(F)cc21` (stereo not given), for which the growth in [1] is 92.7%; in experiment [2], 34.3%; in experiment [3], 112%; in experiment [4] it was 69.3%; in [5], 79.8%; in experiment [6] it was 93.8%. The growth in experiment [7] was 72.4%; in experiment [8], 96%; in experiment [9], 83.8%; in experiment [10] it was 70.4%.
For `O=C(c1ccc(Cl)cc1)C1[C@H](c2ccccc2Br)[C@@H](c2ccccc2)NC12C(=O)Nc1ccc(Cl)cc12` (stereo not given in full), the growth in experiment [1] is 29.1%; in [2], 7.94% (active); in experiment [3], 51.8%; in experiment [4] it was 5.9% (active); in experiment [5], -33.7% (active); in [6], 23.4%. Further, the growth is 15.2% in [7], 39.7% in experiment [8], 42.5% in experiment [9] and 25.2% in [10].
`COc1ccc2c3nc4cc(C)c(C)cc4nc3n(CCN(C)C)c2c1`: the growth is -3.48% (active) in experiment [1]; 3.09% (active) in experiment [2]; -86% (active) in experiment [3]; -10% (active) in [4]; -25.5% (active) in experiment [5]; 27.8% in experiment [6]. Besides, the growth is -59.4% (active) in experiment [7], -88.1% (active) in [8], 10.5% in experiment [9] and -73.5% (active) in experiment [10].
Take `CO[C@@H]1CSSC1Cn1nc(-c2ccc(Oc3ccccc3)cc2)c2c(N)ncnc21` (stereo not given in full): the growth is 49.8% in [1]; 4.87% (active) in experiment [2]; 8.55% (active) in [3]; 52.1% in experiment [4]; 28.8% in experiment [5]; 39.5% in experiment [6]. The growth was 47.8% in experiment [7], 44.1% in experiment [8], 10.9% in experiment [9] and -90.6% (active) in experiment [10].
